In PubChem BioAssay AID493188 (National Center for Advancing Translational Sciences (NCATS), 2011):
Results filed as inconclusive are left out. Activity calls are given as the source filed them. Calls come from the whole dose curve; as a rule, active = well fitted inhibition curve with a large enough effect; inconclusive = small, poorly fitted or top-dose-only effect; inactive = flat fitted curve, though single readings scatter.

These compounds were tested against Galactokinase (Homo sapiens) (UniProt P51570) (assay: Confirmation Assay for Inhibitors of Human Galactokinase (GALK): SAR round 2). Settings: Recombinant GALK, Kinase-Glo ATP depletion luminescence; series mostly up to 57.5 µM.
Sequence of Galactokinase (Homo sapiens) (P51570 whole entry, looked up): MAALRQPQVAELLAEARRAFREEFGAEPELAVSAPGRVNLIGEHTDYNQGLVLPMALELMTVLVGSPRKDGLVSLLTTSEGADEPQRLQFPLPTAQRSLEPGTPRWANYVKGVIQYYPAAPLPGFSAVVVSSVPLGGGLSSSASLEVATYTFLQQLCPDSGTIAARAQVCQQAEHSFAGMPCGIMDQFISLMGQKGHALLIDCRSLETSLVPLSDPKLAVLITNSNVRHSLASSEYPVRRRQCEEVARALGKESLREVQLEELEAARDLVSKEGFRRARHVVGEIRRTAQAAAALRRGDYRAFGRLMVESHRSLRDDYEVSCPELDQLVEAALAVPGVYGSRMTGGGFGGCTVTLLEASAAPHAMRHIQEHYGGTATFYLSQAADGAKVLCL
From the text: NIH Molecular Libraries Probe Production Centers Network [MLPCN] NIH Chemical Genomics Center [NCGC] MLPCN Grant: R03 MH085689-01 Assay Submitter (PI): Kent Lai (University of Utah School of Medicine, 50 N Mario Capecchi Drive, Salt Lake City, UT 84132) NCGC Assay Overview Inherited deficiency of galactose-1-phosphate uridyltransferase (GALT) can result in a potentially lethal disorder called Classic Galactosemia (OMIM 230400). Several lines of evidence indicate that an elevated level of galactose-1-phosphate (gal-1-p), the product of galactokinase (GALK), is a major, if not sole, pathogenic mechanism in patients with classic galactosemia. Therefore, finding inhibitors of GALK is a potential novel therapy for this inherent metabolic disease and is the long term goal of this project. Active compounds observed in the qHTS GALK assay (AID: 1868) were cherry picked and re-screened for validation. GALK (provided by Kent Lai) was assayed using ATP and D-(+)-Galactose (Sigma-Aldrich cat# G0750) as substrates. Promega Kinase-Glo Plus (cat# V3774) technology was used to detect the residual ATP following kinetic reaction. Briefly, the Kinase-Glo Plus contains Ultra-Glo [1] luciferase and D-luciferin which generates a bioluminescence signal from the remaining ATP. Kinase reactions with and without GALK were used as negative and positive controls together with Protein Tyrosine Phosphatase CD45 inhibitor (EMD Bioscience cat# 540215) which is shown to inhibit GALK activity.
NCGC Assay Protocol Summary: Three uL/well of ATP-buffer solution (35 uM ATP, 20mM HEPES pH8.0, 5 mM MgCl2, 60 mM NaCl, 1 mM DTT, 0.01% BSA final concentration) was dispensed into 1536-well, assay plates (Greiner, solid white medium-binding plates) with Aurora Discovery BioRAPTR Flying Reagent Dispenser (FRD; Beckton-Dickenson). Compound and control solution (23 nL) was transferred to the assay plate using the Kalypsys 1536-pin tool apparatus. One uL/well GALK-galactose solution (5 nM GALK, 100 uM galactose, 20 mM HEPES pH8.0, 5 mM MgCl2, 60 mM NaCl, 1 mM DTT, 0.01% BSA final concentration) was then added using the FRD yielding a total kinase reaction volume of 4 uL/ well. After 1 hour of room temperature incubation, 4 uL Kinase-Glo Plus reagent was added for a final assay volume of 8 uL/well. Luminescence was detected with the ViewLux plate reader (Perkin Elmer, Waltham, MA) after 2 min incubation using a 1 sec exposure time and 2x binning.
With `O=C1CCCC2=C1C(c1ccccc1Cl)N=C(Nc1nc3ccccc3o1)N2` (configuration not stated) the Potency was 2.66 µM (active). `CC(C)c1nc(Nc2nc3ccccc3o2)nc2c1CCCC2` was tested, and the Potency was “inactive”. For `O=C1CCCC2=C1C(c1ccccc1)N=C(Nc1nc3ccccc3o1)N2` (configuration not stated), the Potency was 34.3 µM (active). `CC(C)(C)C(=O)Nc1ccc2c(c1)C(=O)C(=O)c1ccccc1-2` was tested, and the Potency was 2.59 µM (active). For `O=C1CCCC2=C1C(c1ccncc1Cl)N=C(Nc1nc3ccccc3o1)N2` (configuration not stated), the Potency was 15.3 µM (active). In the case of `O=C1CCCC2=C1C(c1ccccc1C(F)(F)F)N=C(Nc1nc3ccccc3o1)N2` (configuration not stated), the Potency is reported as 12.2 µM (active). For `Cc1ccc(N(CC(=O)Nc2ccc(OC(F)(F)F)cc2)S(=O)(=O)c2c(C)noc2C)cc1`, the Potency was “inactive”. With `Cc1ccc(C2N=C(Nc3nc4ccccc4o3)NC3=C2C(=O)CCC3)s1` (configuration not stated) the Potency was 61.1 µM (active). `COc1cccc(C2N=C(Nc3nc4ccccc4o3)NC3=C2C(=O)CCC3)c1` (configuration not stated) was tested, and the Potency was 18.8 µM (active). `O=C1CCCC2=C1C(c1cccc(Oc3ccccc3)c1)N=C(Nc1nc3ccccc3o1)N2` (configuration not stated) was tested, and the Potency was “inactive”. With `O=C1CCCC2=C1[C@@]1(CCC(c3ccccc3)C1)N=C(Nc1nc3ccccc3o1)N2` (some centres not stated) the Potency was “inactive”. With `Cc1nc(Nc2nc3ccccc3o2)nc2c1CCCC2` the Potency was “inactive”.
